Screens as filed in PubChem.
Hits are enriched below; roughly 19% of the tested compounds scored in any of these assays.
TDP1 cell noCPT = qHTS for Inhibitors of human tyrosyl-DNA phosphodiesterase 1 (TDP1): qHTS in cells in absence of CPT; DT40 Tdp1-/- hTDP1 cells, no CPT, ATP luminescence, 48 h; Potency, µM (top dose mostly 46.2 µM), for inactives: at the highest dose activity change, negative = growth inhibition, actives largely listed as inhibitors; 420,000 tested, 15% active; AID 686978, 2013; further: potency means the concentration at half of the fitted maximal effect; nearly all actives have a fitted effect of over 55% in size
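Readout: luminescence from CellTiter-Glo after 30 min in the dark at RT. Cells: DT40 Tdp1-/- with stable hTDP1, 400/well. Exposure: compounds alone, ≥48 hr, 37 °C.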
TDP1 cell CPT = DT40-hTDP1 cell growth loss with CPT | chicken DT40 Tdp1-/-;hTDP1 cells + 20 nM CPT, ATP luminescence, 48 h | Potency, µM (highest dose often 46.2 µM), for the others: at the top dose activity change, negative = growth inhibition, most hits filed as inhibitors | 420,000 tested, 12% active; further: potency means the concentration at half of the fitted maximal effect; nearly all actives have a fitted effect of over 55% in size
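Chicken DT40 Tdp1-/- cells stably complemented with human TDP1 were seeded at 400 cells/well in medium containing 20 nM camptothecin, exposed to pin-transferred compounds, and grown at 37 °C for at least 48 hr. Viability was read as ATP luminescence.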
HT1080 IDH1KD tx = kills HT-1080 cells with IDH1 knockdown. Potency, µM (series often up to 46.1 µM), without a hit: top-dose activity, negative = toxicity, actives largely listed as cytotoxic. HT-1080 IDH1 knockdown viability, ATP luminescence, 48 h. AID 686971. 360,000 tested, 2% active;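 further: potency means the concentration at half of the fitted maximal effect; 0% = DMSO wells and -100% = cell-free medium wells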
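Luminescent ATP read-out (CellTiter-Glo, 10 min at room temperature) after 48 h compound exposure at 37 °C gave viability of IDH1-knockdown HT-1080 cells. Activity was normalised to DMSO and cell-free wells, then fitted as concentration-response curves.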
HT1080-NT tox = kills 2HG-producing HT-1080-NT fibrosarcoma cells | HT-1080-NT fibrosarcoma viability, CellTiter-Glo ATP luminescence, 48 h | Potency, µM (series often up to 46.1 µM), without a hit: top-dose activity, negative = less viability, hits mostly cytotoxic | 360,000 tested, 1.6% active;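 further: NT is the 2HG producing partner of a matched IDH1 knockdown line; potency means the concentration at half of the fitted maximal effect; 0% = DMSO-treated cells and -100% = media-only wells without cells; nearly all actives have a fitted effect of over 55% in size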
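Toxicity toward the 2HG-producing NT line was scored as %Activity, normalised to DMSO and no-cell wells, from CellTiter-Glo luminescence after 48 hours' treatment.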
IL1B secr inh = inflammasome signaling inhibition, IL-1 beta readout | THP-1 LPS/ATP IL-1B secretion, AlphaLISA, 16 h; active compounds read low | activity change, % at 57.5 µM | 360,000 tested, 4.7% active | AID 743279; in the data active means activity change below about -50%; inconclusive means mostly about -30% to -49%
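THP-1 cells pretreated 1 hr with compounds (up to 57.5 uM final), then stimulated with LPS (250 ng/mL final) plus ATP (1.25 mM final); secreted IL-1B measured by AlphaLISA after 16 hr, decreased signal indicating inhibition.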
* marks the source's active call; other numbers are inactive results; ? = inconclusive; / = not tested or not shown; [ ] = remark or other dose. Unless noted, the call rests on the fitted dose curve; in most records, active means well fitted curve in the direction sought with a large enough effect; inconclusive means small, poorly fitted or top-dose-only effect, or another doubt; inactive means no such curve, though single readings can be large; an effect the other way counts as inactive or inconclusive. Unless noted, on the % scale 0 is the no-effect control and ±100 the full control effect.

SMILES	TDP1 cell noCPT	TDP1 cell CPT	HT1080 IDH1KD tx	HT1080-NT tox	IL1B secr inh
COc1cc(-c2cc(C)c3cccc(OC)c3n2)cc2c1OCCN(C(=O)Cn1nc(C)cc1C)C2	-8%	1%[9.04 µM]	/	/	/
COc1ccc(-n2c(=O)c3ccccc3n(CC(=O)NC3CCCCC3)c2=O)cc1	-16%	-4%	0%	4%	17
Cc1[nH]c(=O)[nH]c(=O)c1S(=O)(=O)Nc1cccc(C(F)(F)F)c1	11%	-2%	3%	4%	6
Cn1c(CSc2nc3ccccc3s2)nnc1SCC(=O)NCCCN1CCOCC1	1%	-14%	2%	4%	34
N[C@@H](Cc1cc(I)c(Oc2ccc(O)cc2)c(I)c1)C(=O)O	?	1%	/	/	/
O=C(Nc1c(C(=O)c2ccccc2)oc2ccccc12)c1cc(-c2ccccc2O)n[nH]1	18µM*	21µM*	18µM*	?	-11
Cn1c(N)c(C(=O)COC(=O)C2(c3ccccc3F)CCCC2)c(=O)n(C)c1=O	?	?	-13%	-14%	-4
COc1ccc(-c2nc(C#N)c(N3CCCCC3)o2)cc1	-26%	-5%	-1%	8%	-11
O=C1N(C2CCCC2)C[C@@H]2C[C@@H](c3cccn3-c3nccs3)N3CCC[C@@]123	-27%	-17%	-3%	1%	-79*
COc1ccc(NC(=O)C2Cc3c(-c4ccccc4Oc4ccccc4)ccnc3O2)cn1 (stereo unspecified)	15µM*	15µM*	-9%	-3%	-29
CC(C)N(Cc1nc(-c2ccc(Cl)cc2)no1)C(=O)/C=C/c1ccccc1	?	?	-9%	-2%	-62*
COc1cc(NC(=O)C2CCCN(S(=O)(=O)c3ccc4c(c3)oc(=O)n4C)C2)cc(OC)c1 (stereo unspecified)	?	?	-10%	-7%	-23
CC(=O)N1CCN(c2ccccc2NC(=O)Cc2ccc(Cl)cc2)CC1	?	-27%	-13%	-15%	-11
CCc1nc2c(OCc3ccc(C(F)(F)F)cc3)cccn2c1N(C)C(=O)c1ccncc1	16µM*	16µM*	10%	4%	8
CCn1c(=O)cc(OCC(=O)NCCc2cccc(C)c2)c2ccccc21	?	?	-25%	-9%	-3
COc1ccc(S(=O)(=O)N2CCC(C(=O)Nc3cccc(C(C)=O)c3)CC2)cc1C	?	11µM*	?	2%	2
Cc1ccc(-c2ccc(/C=N/c3ncn[nH]3)o2)cc1Cl	?	2%	-1%	1%	3
C(=C\c1ccccc1)/CN1CCN(C(c2ccccc2)c2ccccc2)CC1	?	?	-13%	-15%	16
CCn1cc(C(=O)N2CCN(c3ccccc3F)CC2)c(=O)c2ccc(C)nc21	-10%	-17%	7%	6%	-3
Cc1ccc(-c2nn(C)c(=O)c3ccccc23)cc1S(=O)(=O)NCCCN(C)C	0%	1%	/	/	/
CC(=O)NNc1ncnc2c1cnn2-c1ccccc1	-9%	8%	25%	0%	-3
COc1ccc(C(=O)C2CCCN(Cc3nc4ccccc4nc3C)C2)cc1OC (stereo unspecified)	?	-23%	-19%	-3%	-15
Cc1cc(C(C)(C)C)cc(C)c1Cn1c2[n+](c3ccc(C(F)(F)F)cc31)CCCCC2	1.8µM*	2.1µM*	?	15µM*	-108*
O=C(NN1CCCCC1)c1cnn2c(C(F)F)cc(-c3ccccc3)nc12	?	?	12%	2%	10
COc1ncc2nc(C)c(=O)n(C)c2n1	0%	16%	/	/	/
SMILES	TDP1 cell noCPT	TDP1 cell CPT	HT1080 IDH1KD tx	HT1080-NT tox	IL1B secr inh
COCCNC(=O)C1(C)CCN(C(=O)c2oc3ccccc3c2C)C1 (stereo unspecified)	0%	-17%	19%	14%	2
CC(C)c1ccccc1NC(=O)CSc1n[nH]c(=O)n1C1CC1	-4%	-16%	0%	5%	25
O=C(NCCOc1ccccc1)C1Nc2ccc(C(F)(F)F)cc2C2c3ccccc3CC12 (stereo unspecified)	?	?	?	?	-74*
Cc1cccc(N2CCN(C(c3ccc(F)cc3)c3nnc(-c4ccccc4)o3)CC2)c1C (stereo unspecified)	16µM*	?	/	/	/
CCC(=O)NC(=S)Nc1ccc(NC(=S)NC(=O)c2ccccc2)cc1	18µM*	?	-2%	-7%	1
O=C(O)c1cccc(Nc2nc(-c3ccc([N+](=O)[O-])cc3)nc3ccccc23)c1	7%	-30%	1%	0%	34
O=C(NCc1cc(Cl)cc(Cl)c1)c1csc([C@@H]2C[C@H](O)[C@@H](CO)O2)n1	-11%	-26%	0%	-3%	-4
CCC(CO)Oc1cc(NC(=O)c2ccccc2[N+](=O)[O-])c2ncn(C(C)C)c2c1 (stereo unspecified)	?	16µM*	8%	5%	-1
Cn1c(SCc2ccc(C#N)cc2Cl)nc2ccccc21	-10%	-26%	-1%	7%	-71*
CC1(C(=O)Nc2cccc(OC(F)(F)F)c2)Cc2c(-c3cccc(C(F)(F)F)c3)ccnc2O1 (stereo unspecified)	?	?	?	?	14
CC(C)(C)OC(=O)C[C@@H]1C/C=C\C[C@H](CC(=O)N[C@@H](CO)Cc2ccccc2)C(=O)N[C@H](C(C)(C)C)COC1=O	18µM*	21µM*	17%	9%	-8
CCc1ccc(NC(=O)Cn2c3[n+](c4c(F)c(F)ccc42)CCCCC3)cc1	5.8µM*	2.6µM*	-30%	-11%	?
COc1ccc(-n2ccn(Cc3ccccc3C)c(=O)c2=O)cc1	0%	1%	/	/	/
Cc1ccc(-c2cc(-c3ccccc3)nc(N/N=C/c3cccnc3)n2)cc1	?	29µM*	?	?	-18
Cc1sc(NC(=O)CN(Cc2ccccc2)C(=O)C2CC2)c(C(N)=O)c1C	4.6µM*	8.2µM*	-2%	-2%	33
COc1ccc(-c2csc(Nc3cc(C)ccn3)n2)cc1OC	?	?	?	-27%	-87*
Cc1cccc(C(=O)N/N=C/c2ccccn2)c1	15µM*	?	?	-19%	27
CC1=C(C(N)=O)C(c2cccc(C)c2)n2nc(-c3ccc(Cl)cc3)nc2N1 (stereo unspecified)	?	21µM*	/	/	/
CCN(CC)C(=O)CSc1nc(N)c2c3c(sc2n1)CC(C)CC3 (stereo unspecified)	21µM*	?	?	-22%	-29
CCOC(=O)c1ccc(-c2ccc(/C=C(\C#N)C(=O)NCC3CCCO3)o2)cc1 (stereo unspecified)	23µM*	21µM*	-2%	-7%	0
COC(=O)c1c(NC(=O)c2c(-c3ccccc3Cl)noc2C)sc2c1CCC2	18µM*	18µM*	-10%	-2%	0
CC(=O)c1cccc(OCC(=O)N(C)CC(=O)Nc2ccc(F)cc2)c1	2%	-19%	-1%	10%	5
